This passage reports binding signal results from paper PMC10668032, “Altered binding affinity of SIX1-Q177R correlates with enhanced WNT5A and WNT pathway effector expression in Wilms tumor”.

In all, about 33,000 sequences were measured (“e-score”: median about -0.05, highest 2% from about 0.38 on). The entries come from a sample that favours the highest values as a whole.

This assay has as its target T1, SIX1-Q177R homeodomain (human, UniProt Q15475 108-198, Q177R).
T1 sequence: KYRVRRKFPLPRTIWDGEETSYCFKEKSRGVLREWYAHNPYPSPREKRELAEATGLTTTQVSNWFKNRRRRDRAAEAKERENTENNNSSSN
In words: universal protein binding microarray; Universal all-10-mer PBM (8x60K, AMADID 030236), 300 nM GST-tagged protein, Alexa Fluor 488 anti-GST; buffer, salt, pH and temperature not stated (as in Berger); high values mean tight binding. The settings on record: protein: ivt; tags: N-terminal GST; dsDNA, one strand shown. An outline of the steps: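 Binding of GST-tagged homeodomains is given as 8-mer E-scores from the Universal PBM Analysis Suite. The proteins were produced by in vitro transcription/translation, quantified by anti-GST western blot against a recombinant GST standard curve, and applied in duplicate at 300 nM final concentration to universal 'all 10-mer' protein binding microarrays (8×60K format).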
For the sequence CCCCCCAG, the binding signal came out at 0.162 ± 0.0223 E-score.
The figure for AACCCGTG is 0.23 ± 0.00447 E-score; for ATAGGTAC it is 0.166 ± 0.021 E-score; for ATACCCCC it is 0.364 ± 0.0151 E-score.
In the case of CGGATCAC, the binding signal stood at 0.174 ± 0.0108 E-score.
The figure for CGAGGAAC is 0.197 ± 0.0457 E-score; for CACTCTAC it is 0.291 ± 0.0135 E-score.
The figure for AGGTCGTG is 0.264 ± 0.0209 E-score; for CAACGACA it is 0.197 ± 0.0113 E-score.
In the case of GTACTGAC, the binding signal worked out at 0.172 ± 0.0189 E-score.
GAGGGGTA: the binding signal was 0.277 ± 0.00472 E-score.
For the sequence AAGACCCC, the binding signal turned out to be 0.172 ± 0.0514 E-score.
As for ACCATACA, the figure is 0.3199 ± 0.00166 E-score; as for GACACCAA, 0.475 ± 0.00758 E-score; as for CACCGGAC, 0.315 ± 0.0498 E-score.
In the case of CACGAACG, the binding signal amounted to 0.207 ± 0.0299 E-score.
As to CACGCTCG, the binding signal worked out at 0.242 ± 0.0063 E-score.
Consider CACCGTAG, for which the binding signal came out at 0.255 ± 0.00273 E-score.
As for CGTGTAGC, the figure is 0.416 ± 0.0198 E-score; as for ACACACCG, 0.428 ± 0.0122 E-score.
As for ACCCGATA, the figure is 0.237 ± 0.00872 E-score; as for CCCGGTGC, 0.154 ± 0.0105 E-score; as for CACGCAAA, 0.251 ± 0.0233 E-score.
As for GGGGTTAC, the figure is 0.261 ± 0.0216 E-score; as for CACTATTA, 0.158 ± 0.0138 E-score; as for CCGCGACA, 0.241 E-score.
Turning to TCACACCA, the binding signal is 0.434 ± 0.00571 E-score.
As for ACCCCGTC, the figure is 0.178 ± 0.0222 E-score.
As for CACGGAGG, the figure is 0.222 ± 0.0241 E-score.
The figure for GGGTCTCA is 0.162 ± 0.0232 E-score; for GGTGTGCA it is 0.391 ± 0.0295 E-score; for ATGTTACA it is 0.177 ± 0.00778 E-score.
On to CCACGGGG, for which the binding signal came out at 0.194 ± 0.0115 E-score.
As for GGGGTGAC, the figure is 0.16 ± 0.0356 E-score.
As for CTACACAG, the figure is 0.161 ± 0.084 E-score; as for AAGACGTG, 0.166 ± 0.073 E-score.
The figure for CTCCCGAC is 0.1532 ± 0.000212 E-score; for ACCGCGTG it is 0.246 ± 0.00416 E-score.
Turning to ATCCGACA, the binding signal is 0.238 ± 0.04 E-score.
As for GGGGATAC, the figure is 0.254 ± 0.0111 E-score.
The figure for ACTCCTCC is 0.213 ± 0.0626 E-score; for CCACGACA it is 0.27 ± 0.00989 E-score.
As for CACCTCAG, the figure is 0.26 ± 0.0094 E-score; as for AATGATAC, 0.212 ± 0.0688 E-score; as for GACACTCC, 0.43377 ± 0.000417 E-score.
Consider CACGAGGG, for which the binding signal amounted to 0.189 ± 0.00843 E-score.
As for CACGACGC, the figure is 0.151 ± 0.0468 E-score.
The figure for CGGGATCC is 0.209 ± 0.0344 E-score.
In the case of AGTGTGCA, the binding signal was determined as 0.185 ± 0.00583 E-score.
As for CTACCACA, the binding signal is 0.154 ± 0.0418 E-score.
As for CGAGTGTC, the figure is 0.415 ± 0.00743 E-score; as for CACTACGA, 0.191 ± 0.00718 E-score; as for CGTGAACC, 0.17 ± 0.0126 E-score.
The figure for AGCACACC is 0.38 ± 0.026 E-score; for GCACCGGA it is 0.162 ± 0.0479 E-score.
Regarding ATACACTA, the binding signal was 0.364 ± 0.0337 E-score.
For CGGTGCGA, the binding signal stood at 0.155 ± 0.0742 E-score.
Regarding CACCCCCG, the binding signal stood at 0.325 ± 0.0496 E-score.
As for ACACGTGG, the figure is 0.32 ± 0.00325 E-score; as for ACCCCTCG, 0.3069 ± 0.00276 E-score; as for CGTGTCAA, 0.409 ± 0.00885 E-score.
The figure for CCGAACAC is 0.4236 ± 0.00158 E-score; for AGAGCGTG it is 0.189 ± 0.00653 E-score; for CTTGACAC it is 0.42915 ± 0.000184 E-score.
The figure for ACACTCTC is 0.3915 ± 0.00342 E-score.
Regarding CCCAGACA, the binding signal was 0.16 ± 0.0032 E-score.
The figure for ACTGGGAG is 0.223 ± 0.0162 E-score; for CGTGTGTC it is 0.289 ± 0.0336 E-score.
The figure for GTCTAACA is 0.204 ± 0.0271 E-score; for GTTACACA it is 0.267 ± 0.0166 E-score.
As for AATCACAC, the figure is 0.348 ± 0.00368 E-score; as for ACACTCTG, 0.404 ± 0.00495 E-score.
Consider CTGTACCC, for which the binding signal turned out to be 0.183 ± 0.0197 E-score.
As for CACGGGTA, the figure is 0.291 ± 0.0126 E-score; as for GCACACCC, 0.396 ± 0.0314 E-score; as for GGTATCCA, 0.3692 ± 0.00211 E-score.
ACAGAGGT: the binding signal is 0.156 ± 0.00829 E-score.
As for ACCGTGTG, the figure is 0.259 ± 0.0453 E-score; as for AAGTAGTG, 0.27 ± 0.0294 E-score.
As for ACCTACCC, the figure is 0.252 ± 0.0152 E-score; as for GCGTTTAC, 0.16 ± 0.0218 E-score; as for CCCATACA, 0.192 ± 0.0397 E-score.
As for ACCCAACA, the figure is 0.251 ± 0.0117 E-score.
Regarding ACAGTGTC, the binding signal was determined as 0.387 ± 0.00426 E-score.
As for CCCCGGCC, the figure is 0.233 ± 0.0259 E-score.
The figure for CTTTGCAC is 0.16 ± 0.0373 E-score; for AGTGTCGC it is 0.4145 ± 0.00339 E-score; for GGGTTCAC it is 0.184 ± 0.0552 E-score.
As to CGGTGTAC, the binding signal worked out at 0.4872 ± 0.00266 E-score.
As for ATAGTGTG, the figure is 0.188 ± 0.00817 E-score; as for GTGCTGTA, 0.164 ± 0.0245 E-score.
For AGACCCCC, the binding signal stood at 0.214 ± 0.0497 E-score.
As for ACACACAC, the figure is 0.315 ± 0.0422 E-score; as for CCCGTGTC, 0.458 ± 0.00911 E-score; as for ACTAGGTG, 0.218 ± 0.00902 E-score.
